Measured values as given in PubChem BioAssay (NCI).
The panel holds about 83,000 compounds, 20% with a hit somewhere; the sample as a whole holds those more often.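 A percent growth of 40 corresponds to 60% growth inhibition; 0 means no net growth; -100 means all cells died. Active threshold: below 10.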 A number with no mark means an inactive call. Activity calls are given as the source filed them.

What follows are compounds tested on HL-60(TB) leukemia (assay: NCI-60 one-dose screen, 48 h (100 = growth as untreated, 0 = no growth, -100 = all killed)). Conditions: 10 µM unless noted.
Work on `O=C(Nc1ccccc1)P(=O)(O)c1ccccc1` yielded a growth of 92.2%. With `O=C(CCCCCCCCC(=O)N/N=C\c1cc(Cl)ccc1O)N/N=C\c1cc(Cl)ccc1O` the growth was 9.81% (active). In the case of `CCOc1ccc(/C=N/Nc2cc(C)nc3ccc(Br)cc23)cc1`, the growth is reported as 53.3%. For `COc1ccc(NC(=O)COCCOCCNC[C@@H]2C(=O)O[C@H]3[C@H]2CC/C(COC(=O)OC/C2=C/CC[C@@]4(C)O[C@H]4[C@H]4OC(=O)[C@@H](CN(C)C)[C@@H]4CC2)=C\CC[C@@]2(C)O[C@@H]32)c(O)c1C(N)=O`, the growth was -48.2% (active). Work on `C=C1C(=O)O[C@H]2[C@H]1CC/C(C=Nc1c(N)cc(F)cc1Br)=C\CC[C@@]1(C)O[C@@H]21` yielded a growth of 37.1%. `Cc1ccc(-c2nc3ccc(Cl)cn3c2NC2CCCCC2)o1` gave a growth of 61.7%. `COc1cc(-c2nn(-c3cccc(NC(=O)Nc4ccc(Cl)c(C(F)(F)F)c4)c3)cc2-c2ccncc2)ccc1Cl` was tested, and the growth was -19.8% (active). With `C#CCNC(=O)[C@H](CC)[C@H]1CC[C@H](C)[C@H]([C@@H](C)[C@H](O)[C@H](C)C(=O)[C@H](CC)C2O[C@]3(C=CC(=O)[C@]4(CC[C@@](C)([C@H]5CC[C@](O)(CC)[C@H](C)O5)O4)O3)[C@H](C)C[C@@H]2C)O1` (stereo not given in full) the growth was 1.79% (active). With `COc1cc(C(=O)/C=C/c2c(C)n([O-])c3ccc(C)cc3[n+]2=O)cc(OC)c1OC` the growth was -42.6% (active). For `Cn1cc(C(=O)c2nc(-c3c[nH]c4ccc(Br)cc34)no2)c2cc(F)ccc21`, the growth was 94.7%.
